Only some compounds are listed: those with a hit (about 11% of all), similar ones and a draw of the others.
BAZ2B inh: qHTS Assay for Inhibitors of BAZ2B. Bromodomain adjacent to zinc finger domain protein 2B (Homo sapiens), Q9UIF8. AlphaScreen BAZ2B-H3K14Ac peptide displacement. Potency, µM (series often up to 114 µM), for the others: at the highest dose activity change, negative = inhibition, usual class: inhibitors. hit rate 4.4% among 360,000; further: on the % scale 0 is the no-effect control and ±100 the full control effect; nearly all actives have a fitted effect of over 60% in size
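Protein-peptide AlphaScreen: BAZ2B 50 nM, b-H3K14Ac 50 nM, 1x PBS pH 7.4 + 0.01% Tween-20. Preincubation 30 min RT; cpd 30 min RT (top 110 uM); beads 20 min RT, light-protected.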
L3MBTL1 inh: qHTS Assay for the Inhibitors of L3MBTL1 | Lethal(3)malignant brain tumor-like protein 1 (Homo sapiens), Q9Y468 | AlphaScreen L3MBTL1–H3K9me1 peptide binding | Potency, µM (top dose mostly 57.1 µM), without a hit: top-dose activity, negative = inhibition, hits mostly inhibitors | hit rate 0.66% among 230,000; further: on the % scale 0 is the no-effect control and ±100 the full control effect; nearly all actives have a fitted effect of over 60% in size
Target sequence (Q9Y468 whole entry, looked up): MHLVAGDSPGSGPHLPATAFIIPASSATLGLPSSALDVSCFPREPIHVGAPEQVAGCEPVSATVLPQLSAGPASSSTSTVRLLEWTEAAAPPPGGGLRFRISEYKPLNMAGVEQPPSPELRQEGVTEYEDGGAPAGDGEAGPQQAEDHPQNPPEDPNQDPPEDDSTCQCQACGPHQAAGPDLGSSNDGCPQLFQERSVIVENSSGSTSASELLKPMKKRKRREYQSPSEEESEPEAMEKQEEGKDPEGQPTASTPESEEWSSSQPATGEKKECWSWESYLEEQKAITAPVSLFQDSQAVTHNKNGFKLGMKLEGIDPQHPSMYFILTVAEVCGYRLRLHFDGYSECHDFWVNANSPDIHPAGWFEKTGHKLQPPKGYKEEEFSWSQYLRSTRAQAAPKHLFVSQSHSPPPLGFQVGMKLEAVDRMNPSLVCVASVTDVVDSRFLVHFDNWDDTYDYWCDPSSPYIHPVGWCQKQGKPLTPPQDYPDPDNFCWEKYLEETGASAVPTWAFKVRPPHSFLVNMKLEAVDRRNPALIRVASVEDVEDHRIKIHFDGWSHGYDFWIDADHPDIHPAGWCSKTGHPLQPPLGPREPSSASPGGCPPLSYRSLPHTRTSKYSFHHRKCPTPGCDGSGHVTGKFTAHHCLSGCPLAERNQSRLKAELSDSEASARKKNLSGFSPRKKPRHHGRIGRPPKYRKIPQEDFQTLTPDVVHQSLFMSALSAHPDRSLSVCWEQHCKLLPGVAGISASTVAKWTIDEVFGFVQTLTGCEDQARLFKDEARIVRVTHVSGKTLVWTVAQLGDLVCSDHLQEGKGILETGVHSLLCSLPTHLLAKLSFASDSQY
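AlphaScreen proximity signal between nickel-chelate acceptor and streptavidin donor beads (final 10 ug/mL) reports binding of 50 nM L3MBTL1 to 75 nM biotin-H3 K9me1 peptide; complex incubated with compounds 30 min at room temperature; cefsulodin titration as control.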
HP1b chromo inh: HTS for Inhibitors of HP1-beta Chromodomain Interactions with Methylated Histone Tails | Chromobox protein homolog 1 (Homo sapiens), P83916 | AlphaScreen HP1-beta / biotin-H3K9me3 peptide binding | Potency, µM (top dose mostly 114 µM), without a hit: top-dose activity change, negative = inhibition, most hits filed as inhibitors | hit rate 0.56% among 390,000 | AID 540317, 2011; further: nearly all actives have a fitted effect of over 70% in size
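AlphaScreen: HP1-beta (50 nM) preformed 30 min with biotin-H3(1-18)K9me3 peptide (50 nM) in PBS pH 7.4, 0.01% Tween-20. Compound added for 30 min at RT, then streptavidin donor/nickel chelate acceptor beads (10 ug/mL) for 30 min.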
G9a block: qHTS Assay for Inhibitors of Histone Lysine Methyltransferase G9a. Histone-lysine N-methyltransferase EHMT2 (Homo sapiens), Q96KQ7. G9a H3K9 monomethylation, AlphaScreen, 2 h. Potency, µM (top dose mostly 102 µM), for inactives: at the top dose activity, negative = inhibition, usual class: inhibitors. hit rate 8.8% among 350,000. AID 504332, 2011; further: on the % scale 0 is the no-effect control and ±100 the full control effect; nearly all actives have a fitted effect of over 75% in size
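AlphaScreen detection with an anti-monomethyl H3K9 antibody quantified product after a 2 h room-temperature reaction containing 500 nM biotinylated H3K9 peptide, 20 µM SAM and 20 nM enzyme, which had been preincubated 15 min with compound.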
JMJD2A Tudor: qHTS Assay for Inhibitors of JMJD2A-Tudor Domain; Lysine-specific demethylase 4A (Homo sapiens), O75164; AlphaScreen JMJD2A-Tudor / H3K4me3 peptide binding; Potency, µM (top dose mostly 114 µM), inactives show at the highest dose activity change, negative = inhibition, hits mostly inhibitors; hit rate 4.4% among 390,000; further: on the % scale 0 is the no-effect control and ±100 the full control effect; nearly all actives have a fitted effect of over 50% in size
* hit, by the source's call; ? = inconclusive; . = no result given; ! = a repeat was not active; [ ] = another dose, or the depositor's remark. The call rests on the fitted dose curve; in most records, active means well fitted inhibition curve with a large enough effect; inconclusive means small, poorly fitted or top-dose-only effect; inactive means no such curve, though single readings can be large or run the other way. Potency means the concentration at half of the fitted maximal effect.

SMILES	BAZ2B inh	L3MBTL1 inh	HP1b chromo inh	G9a block	JMJD2A Tudor
Oc1cc2c(cc1C(c1ccc(Cl)c(Cl)c1)N1CCCC1)OCO2 (stereo not given)	35µM*	-17%	20µM*	1.4µM*	10µM*
CSc1nc2sc3c(c2c(=O)[nH]1)CC(C)(C)OC3	-1%	8%[2.29 µM]	30%	5%[0.501 µM]	-12%
COc1cc(C2SCC(=O)N2CCN2CCCCC2)ccc1O (stereo not given)	-14%	-1%	31%	50µM*	-1%
COc1cc(OC)c2c(-c3ccccc3)cc(=O)oc2c1C(CCN1CCCCC1)c1ccc(N(C)C)cc1 (stereo not given)	16µM*	.	?	?	11µM*
Cc1ccc(N2C(=O)C(CN3CCCCC3)C2c2ccccc2)cc1 (stereo not given)	-7%	0%	89µM*	8%[59 µM]	-21%
Cc1ccc(N(O)C(=O)NCCCCNC(=O)N(O)c2ccc(C)cc2)cc1	-28%	.	16%	79µM*	?
O=C(CN1CCCc2ccccc21)NC(=O)NC1CCCCC1	?	?	?	71µM*	32µM*
CCC(C)(C)n1nnnc1C(c1cc2ccc(OC)cc2[nH]c1=O)N1CCCCC1 (stereo not given)	-6%	.	-11%	?	-27%
COC(=O)C1CCN(C(=O)COC(=O)c2cc(-c3cccs3)nn2-c2ccccc2)CC1	4%	2%	22%	-10%[2.33 µM]	-13%
CN(C)CCNC(=O)c1coc(=O)c(Br)c1	?	0%	12%	16µM*	?
C=CCNC(=S)NNc1nc2c(c(=O)[nH]1)C1(CCCCC1)Cc1ccccc1-2	?	-6%	?	14µM*	?
CC(c1ccccc1)C1C(C#N)=C(N)OC2=C1C(=O)CC(C)(C)C2 (stereo not given)	0%	-2%	33%	-2%	-21%
COc1ccccc1NC(=O)CSc1nc(O)c(C/C=C/c2ccccc2)c(=O)[nH]1	-4%	.	16%	-34%[59 µM]	-8%
Cn1nnnc1Sc1ncnc2scc(-c3ccc4c(=O)ccoc4c3)c12	.	.	.	.	-14%
CCOc1ccc(C(=O)OCc2cc(=O)n3cc(C)sc3n2)cc1	-1%	.	12%	10%[59 µM]	-10%
COc1ccc(N2CCN(CC(=O)Nc3nc4c(s3)CC(C)CC4)CC2)cc1 (stereo not given)	.	?	?	10µM*	50µM*
Fc1ccc(-c2cc(C(F)(F)F)n3ncnc3n2)cc1	-24%	.	22%	13µM*	?
CCC(C)Nc1nc(-c2c[nH]c3ccccc23)cs1 (stereo not given)	25µM*	.	?	11µM*	35µM*
CCOc1cccc(N)c1	13%	-3%	25%	2%[0.501 µM]	-12%
Cc1sc(NC(=O)CCCC(=O)O)c(C(N)=O)c1-c1ccccc1	0%	.	-33%	25µM*	-23%
CCN(CC)S(=O)(=O)c1ccc(Cl)c(C(=O)NCc2ccccc2Cl)c1	-5%	1%	62%	11%[59 µM]	2%
CC(C)Oc1ccc(CNC(=O)CN2C(=O)c3cccnc3Oc3ccc(Cl)cc32)cc1	-5%	.	29%	-29%[59 µM]	-23%
CCc1ccc(NCc2cc3ccc(OC)cc3n(CC(=O)Nc3ccc(F)cc3F)c2=O)cc1	-26%	.	35%	?	1%
COc1ccc(-n2c(C)cc(C(=O)COC(=O)Cn3cnc4ccccc43)c2C)cc1	?	-10%	-16%	16µM*	?
CN(C)c1ccc(C(=C2C=CC(=[N+](C)C)C=C2)c2ccccc2)cc1	.	.	.	11µM*	.
SMILES	BAZ2B inh	L3MBTL1 inh	HP1b chromo inh	G9a block	JMJD2A Tudor
c1ccc(Nc2cc(-c3ccoc3)ncn2)cc1	.	.	.	-15%[0.501 µM]	.
Cn1c(Cc2cccs2)n[nH]c1=S	-1%	.	-11%	?	?
CC1(C)CC(=O)C2=C(C1)OC1=C(C(=O)CC(C)(C)C1)C2c1ccc(O)cc1O	?	-7%	2%	2.8µM*	-25%
CCOc1ccc(NC(=O)C2CC(=O)NC(=Nc3ccc(Cl)c(Cl)c3)S2)cc1 (stereo not given)	-3%	.	3%	?	-22%
COc1ccc(/C=C2\SC(N)=NC2=O)cc1Cl	-17%	.	39%	-28%	-22%
[O-]c1c[n+](-c2ccccc2)no1	-2%	.	57%	5µM*	-18%
COc1cccc(NC(=O)c2ccc3c(O)c(S(=O)(=O)c4ccccc4)c(=O)[nH]c3c2)c1	-9%	.	-16%	14%[59 µM]	45µM*
CCOC(=O)N1CC=C2C(C#N)=C(N)C(C#N)(C#N)[C@H](c3ccsc3)[C@H]2C1	-4%	7%	41%	45µM*	-4%
CCc1ccc2c(c1)c(=O)c(C(=O)c1ccc(C)cc1)cn2CC(=O)Nc1ccc2c(c1)OCCO2	-18%	.	40%	8%[59 µM]	-9%
CC(=O)OC1CC[C@]2(C)C(CC(OC(C)=O)[C@@]3(C)C4=CC(=O)OC(c5ccoc5)[C@]4(C)CCC23)C1(C)C (stereo not given in full)	.	.	.	-3%[2.33 µM]	.
CC1CCCN(C(=O)c2ccc3c(c2NCCO)C(=O)c2ccccc2C3=O)C1 (stereo not given)	40µM*	.	50µM*	2%[12.7 µM]	45µM*
Cc1ccc2nc(Cl)c3cc(C(=O)N(C)C4CCCCC4)sc3c2c1	-1%	.	35%	11%[59 µM]	-2%
C#CCOCCOCCOCCNc1nc(N2CCN(C(=O)[C@H](C)n3cc(CCCN=C(N)N)nn3)CC2)nc(N2CCN(C(=O)[C@H](Cc3ccc(O)cc3)n3cc(CCO)nn3)CC2)n1	?	2%	.	32µM*	.
O=C(Nc1ccc(Br)cc1)c1ccc(F)c(S(=O)(=O)N2CCc3ccccc32)c1	6%	.	29%	19%[59 µM]	1%
COc1cc(C(=O)Nc2ccc(-c3nc4ccccc4o3)c(O)c2)cc(OC)c1OC	-7%	.	42%	-12%[59 µM]	-6%
CCCn1c2c(c(=N)c3c1CCC3)CCC2	?	-10%	7%	50µM*	-6%
Cc1c(C)n(Cc2ccc(F)cc2)c2ccc(C(=O)N3CCN(c4ccccn4)CC3)cc12	?	.	-21%[57 µM]	32µM*	?
CCOC(=O)c1ccc2c(c1)N(Cc1ccc(F)cc1Cl)C(=O)c1ccccc1S2	6%	.	42%	8%[59 µM]	2%
O=C(Oc1cc(=O)n2ccccc2n1)c1ccccc1	-2%	11%	47%	18µM*	-6%
